# Source: PubChem (Broad Institute)
# MITF TRPM1 HTS = activators of MITF-driven TRPM1 promoter reporter, primary screen, cell-based, SK-MEL-5, luciferase, single point. 0.75% of 300,000 active. activation, % at 12.5 µM. SK-MEL-5 TRPM1-promoter luciferase, 24 h; % of positive control, neutral wells = 0;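 active means mean activation of at least 80% with every replicate also reaching 80%; inconclusive means mean reaches 80% but some replicate falls short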;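 further: 0% = neutral control wells and 100% = parthenolide positive control wells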
# Dyrk1A ADPGlo = rat Dyrk1A kinase inhibitors, primary screen, biochemical, single point, plate reader; Dual specificity tyrosine-phosphorylation-regulated kinase 1A (Rattus norvegicus), Q63470; inhibition, % at 12.5 µM; 0.43% of 310,000 active; ADP-Glo luminescence, NFATc1 peptide;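 further: plate controls were vehicle with enzyme for no effect and no enzyme for full effect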
# NSD2 inh = NSD2 histone methyltransferase inhibitors, primary screen, biochemical, AlphaScreen, single concentration, set 2; Histone-lysine N-methyltransferase NSD2 (Homo sapiens), O96028; NSD2 peptide methylation, 120 min; inhibition, % at 12.5 µM; 0.54% of 310,000 active; AID 743445, 2014
# Wnt act = Wnt/beta-catenin pathway activators, primary screen, cell-based, plate reader, single point; Wnt/beta-catenin reporter cell assay, activator; activation, % at 9.35 µM; 1.2% of 300,000 active; in the data active means activation above about 30%, passing the limit was not always enough; inconclusive means no clear call, values can overlap the other calls;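 further: 0% = neutral control wells and 100% = positive control wells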
# GSIS activator = GLuc luminescence reporter in INS-1E cells, primary screen for activators of glucose-dependent secretion of insulin. activation, % at 16.6 µM. 0.61% of 370,000 active. INS-1E GLuc reporter insulin secretion, 2-3 h. AID 743287, 2014;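 active means lowest replicate activation of at least 40%, so every replicate reaches that level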;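 further: 0% = median of neutral control wells and 100% = median of IBMX positive control wells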
# miR-122 sensor = miR-122 Renilla sensor signal increase in Huh7, primary screen, miR-122 inhibitor project, cell-based, single point, plate reader | activation (reporter increase), % at 12.5 µM | Huh7 miR-122 Renilla luciferase sensor, 48 h; neutral wells = 0, positive control = 100 | 0.3% of 340,000 active;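 active means mean replicate activation score at least 90 and every replicate individually at or above 90; inconclusive means only one of the two criteria met; inactive means neither criterion met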;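 further: higher luciferase means less miR-122 activity so hits act as miR-122 inhibitors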
# An asterisk follows results filed as active; ? = inconclusive; / = no result shown; [ ] = another dose, or the depositor's remark. Most compounds without a hit are left out; they make up all but 2.4% or so of the library. Unless noted, no stated cut-off is given here; in the data, active means inhibition above about 50%; inactive means the rest.
SMILES,MITF TRPM1 HTS,Dyrk1A ADPGlo,NSD2 inh,Wnt act,GSIS activator,miR-122 sensor
CCNC(=O)[C@@H]1[C@@H](CO)[C@@H]2Cn3c(ccc(-c4ccc(F)cc4)c3=O)[C@H]1N2C(C)=O,/,/,/,/,8,-4[16.7 µM]
CC(C)CCn1c(N2CCCC2)nc2c1c(=O)[nH]c(=O)n2C,/,6,-1,-1,46*,/
COc1cc(C)ccc1OCc1cc(C(=O)NCCN2CCOCC2)no1,107*,0,-1,26,3,-1
Cc1ccc(C(=O)c2ccccc2C(=O)OCC(=O)N2CCCC2)cc1,7,/,-2,6,6,3
N#C[C@@H]1[C@H](c2ccccc2)[C@@H](CO)N1C(=O)Cc1ccccn1,/,/,/,/,12,/
Cc1ccc2c(c1)COc1c3ccc(C(=O)N4CCCCC4)cc3nn1-2,?,-5,/,21,20,-1
Cc1ccc(C(=O)Nc2ccc3ccccc3n2)cc1,41,21,-2,36*,-22,1
C[C@@H]1CN([C@H](C)CO)C(=O)c2cccc(NC(=O)C3CC3)c2O[C@H]1CN(C)Cc1ccc(-c2ccccc2)cc1,/,/,/,/,0,-4[16.7 µM]
CCOC(=O)c1nn(-c2ccc(F)cc2)cc1O,92*,-7,-2,20,/,-8
CC(=O)N1[C@@H]2CN(C(=O)c3ccccc3)c3ccccc3[C@@H]2[C@@H]1CO,/,/,/,/,8,-25[16.7 µM]
O=C(O)C[C@H]1C=C[C@@H](NC(=O)CCN2CCCCC2)[C@H](CO)O1,/,/,/,/,-4,/
O=C(NC1CCCCCC1)C1CCC(=O)N(Cc2ccccc2F)C1 (centres undefined),1,0,7,2,4,1
CCCCn1c(SCC2CCCCO2)nc2cc(S(N)(=O)=O)ccc21 (centres undefined),7,-2,0,40*,/,/
COc1ccc(CCN(C)C(=O)CSc2ncnc3sccc23)cc1OC,-2,-4,5,-1,78*,/
CCOC(=O)Nc1ccc(OC(=O)Oc2ccc(NC(=O)OCC)cc2)cc1,20,5,-2,-5,6,/
COc1ccc(/C=N/Nc2cc(N(C)C)nc(N(C)C)n2)cc1,17,-1,33,1,-13,/
O=C1/C(=C/c2cccs2)SC(=S)N1c1ccccc1,27,-3,/,4,/,-2
CCOc1ccc2nc(Cl)c(C3CC(c4ccco4)=NN3S(C)(=O)=O)cc2c1 (centres undefined),2,-4,4,1,-8,-3
COc1cccc(CC(=O)Nc2ccc(N3CCOCC3)c(S(=O)(=O)Nc3ccccc3OC)c2)c1,/,-5,-3,4,-6,129*
O=C(c1ccco1)N1CCN(Cc2cc(=O)c(OCc3ccccc3)co2)CC1,2,6,-4,-2,7,1
O=C(NN1C(=O)C2C3c4ccccc4C(c4ccccc43)[C@@H]2C1=O)c1ccccc1 (some centres undefined),-7,-9,/,30*,17,/
c1ccc2c(c1)oc1c(Nc3ccc4c(c3)OCO4)ncnc12,42,15,-3,33*,/,3
COc1ccc(C(=O)CN2Cc3ccccc3C2=N)cc1,/,/,0,42*,/,/
C/C=C1\COC(C(=O)NCc2ccccc2)(C(F)(F)F)C=C1C=C1CCCCC1 (centres undefined),4,6,/,0,141*,/
COc1cc(CN2CC3(CN(S(=O)(=O)c4cn(C)cn4)C3)c3c(n(C)c4cc(OC)ccc34)[C@@H]2CO)cc(OC)c1,/,/,/,/,-11,/
SMILES,MITF TRPM1 HTS,Dyrk1A ADPGlo,NSD2 inh,Wnt act,GSIS activator,miR-122 sensor
CN(C(=O)c1cc(-c2ccc3c(c2)OCO3)on1)c1ccccc1,101*,11,18,14,18,/
COc1ccc2c3c(n(C)c2c1)[C@@H](CO)N(CC1CC1)CC31CCN(C(=O)c2ccc(F)cc2)CC1,/,/,/,/,-8,/
c1ccc(N/N=C(\Cc2nc3ccccc3[nH]2)c2ccccc2)cc1,77,-3,-2,19,-7,-2
CC[C@@H]1CC=CC[C@H](C)Oc2ccccc2C(=O)N(C)[C@@H](C(C)C)C(=O)N1 (mixture of isomers),/,/,/,/,-8,/
COc1cc(/C=C2\C(=N)N3N=C(S(C)(=O)=O)SC3=NC2=O)ccc1OC(=O)c1ccco1,-6,/,48,-2,4,/
CN(C)c1ccc(/C=C/c2nc3ccccc3c(=O)[nH]2)cc1,-50,-2,-2,16,9,/
N#C[C@H]1[C@@H](c2ccccc2-c2ccccc2F)[C@H](CO)N1C(=O)C1CCC1,/,/,/,/,-6,/
CC(C)CSc1nnc2c(n1)[nH]c1ccccc12,-12,/,-1,50*,/,/
CC1(Cc2cc(Cl)ccc2C(F)(F)F)C(=O)Nc2ccc(-c3ccc(F)c(Cl)c3)cc21 (centres undefined),/,/,-1,-2,283*,3
C[C@H](CO)N1C[C@H](C)[C@@H](CN(C)C(=O)Nc2ccc(F)cc2)Oc2ccc(NS(=O)(=O)c3ccc(F)cc3)cc2C1=O,/,/,/,/,15,-3[16.7 µM]
COc1ccc2c3c(n(C)c2c1)[C@H](CO)N(Cc1ccccc1)CC31CCN(S(=O)(=O)c2ccc(C)cc2)CC1,/,/,/,/,-19,/
C[C@@H]1CN([C@@H](C)CO)C(=O)c2cccc(NC(=O)c3nc4ccccc4s3)c2O[C@H]1CN(C)S(C)(=O)=O,/,/,/,/,-4,0[16.7 µM]
Cc1ccc2c(CN3CCCc4ccccc43)cc(=O)oc2c1C,-6,10,-1,9,/,147*
CNC[C@H]1Oc2ccc(NC(=O)Nc3ccc(F)cc3)cc2CC(=O)N([C@H](C)CO)C[C@@H]1C,/,/,/,/,1,-1[16.7 µM]
CC(C)[C@H](C)NC(=O)N(C)C[C@@H]1OCc2ccccc2-c2c(n(C)c3ccccc23)C(=O)N([C@H](C)CO)C[C@H]1C,/,/,/,/,-26,/
Cc1ccsc1/C=C1\SC(N)=NC1=O,5,/,3,/,/,-7
C[C@@H]1CN([C@H](C)CO)C(=O)c2cc(C#Cc3ccncc3)cnc2O[C@H]1CN(C)CC1CCCC1,/,/,/,/,6,-6[16.7 µM]
COc1ccc(OCC(=O)N(C)Cc2ccccc2)cc1,-8,1,3,/,/,17
FC(F)(F)c1ccccc1NC(=S)Nc1cccc2cnccc12,2,/,96*,1,-14,/
Cc1cccc(C)c1NC(=O)NC1CCc2ccccc21 (centres undefined),0,3,0,-3,119*,-7
C[C@@H]1CN([C@@H](C)CO)C(=O)c2cccc(NS(=O)(=O)c3ccc(Cl)cc3)c2O[C@H]1CN(C)C,/,/,/,/,13,2[16.7 µM]
C[C@H]1CN([C@@H](C)CO)C(=O)c2cc(N(C)C)ccc2O[C@H]1CN(C)Cc1ccc(C(=O)Nc2ccccc2N)cc1,/,/,/,/,12,120*[16.7 µM]
O=C(Cc1ccccc1)Nc1ccc2c(c1)OC1(CCCC1)O2,110*,-4,2,48*,-5,6
Cc1ccc2nc(/C=C/c3cccc(F)c3)ccc2c1,56,-3,/,71*,-6,/
